Assay outcomes from PubChem.
Many of the other results were omitted from the sample, so hits are more common in it than they were.
Pf Dd2 growth – inhibitors of Plasmodium falciparum Dd2 growth. hit rate 4.3% among 120,000. Potency, µM (series often up to 28.9 µM), usual class: inhibitors. P. falciparum Dd2 growth, SYBR Green, 72 h. AID 1347417; active means well fitted inhibition curve with a large enough effect; further: nearly all actives have a fitted effect of over 65% in size
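Readout: SYBR Green fluorescence, 485 nm excitation, 535 nm emission, after ~16 h lysis at 37C. Before that, Dd2-infected red cells (2.5% hematocrit) grew 72 h with compound, 29 uM top final concentration.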
A number is an active result; . = inactive.

SMILES	Pf Dd2 growth
COc1ccc(-c2nc3sc(CCNC(=O)c4ccc(Br)o4)c(C)n3n2)cc1	8.91µM
CC(C)Oc1ccccc1CN1CCC([C@@H]2CNC[C@H]2CO)CC1	.
CN1CCN(C(=O)Cc2c[nH]c3ncc(-c4ccc5c(c4)OCO5)cc23)CC1	.
COc1ccc(CC(=O)N2CCn3c(nnc3-c3ccc(OC)cc3)C2)cc1	.
O=C(C1CC=CCC1)N1CCC(C2CCNC2)CC1 (stereo not drawn)	.
COc1cccc(-c2noc(CC3CCN(C(=O)c4ccc(N(C)C)cc4)CC3)n2)c1	5µM
CCC(=O)N1CCC(Cc2noc(-c3ccncc3)n2)C1 (stereo not drawn)	.
CC(=O)Nc1ccc(C(O)[C@H]2COCC(=O)N2Cc2ccccc2F)cc1 (stereo partly drawn)	.
COc1ccc(-c2nc(C(C)C)nc3c2CCN(C(=O)NC2CCCC2)CC3)cc1	.
COc1ccc(-c2nnc3n2CCN(C(C)=O)C3)cc1	.
COc1ccc(NC(=O)OC[C@H]2C[C@@H]3CCN2C[C@@H]3c2cc(C3CCCC3)nc(-c3ccncc3)n2)cc1	1.8µM
COc1ccc(CNC[C@H]2O[C@H](Cc3cc(CN4CCOCC4)on3)CC[C@@H]2O)cc1	.
N[C@@H](Cc1cnc[nH]1)C(=O)N1CCC2(CC1)Nc1ccccc1NC2=O	.
Cc1cc(C)c([S+](=O)([O-])c2nnn3c2nc(N2CCOCC2)c2ccccc23)c(C)c1	8.9µM
Cc1cc(CNC(=O)CC2C=CS(=O)(=O)C2)c2[nH]c(-c3ccccc3)c(C)c2c1 (stereo not drawn)	.
Cc1nccc(-c2ccccc2)c1C(=O)N1CCOCC1CC(=O)N(C)C (stereo not drawn)	.
COc1ccc(CN2C(=O)O[C@@H]3CN(S(=O)(=O)N(C)C)C[C@@H]32)cc1OC	.
Cc1noc(-c2cn(C3CCN(C(=O)c4ccc(F)cc4Cl)CC3)nn2)n1	.
O=C(NCCCN1CCCC1=O)C1Cn2cccc2C(=O)N1Cc1cccnc1 (stereo not drawn)	.
Cc1ccc(S(=O)(=O)N2CCC3(CC2)SCC(=O)N3Cc2ccco2)cc1	.
COc1cc(C(=O)NCCCn2ccnn2)ccc1OC1CCN(C(C)=O)CC1	.
CC(C)c1ccc([S+](=O)([O-])c2nnn3c2nc(NCc2ccncc2)c2ccccc23)cc1	.
O=C(c1cc2ccc3cccnc3c2[nH]1)N1CCCCC1	.
CCOc1ccc(-c2nc(C3CC(=O)N(c4ccc(F)c(Cl)c4)C3)no2)cc1OCC (stereo not drawn)	.
CC(C)c1cccc(NC(=O)c2ccc(Cn3ccn4nc5c(c4c3=O)CCCC5)cc2)c1	.
SMILES	Pf Dd2 growth
CCOc1ccc(CC(=O)N2CCC(Cc3nc(-c4ccc(OC)cc4)no3)CC2)cc1	8.9µM
COCCCNC(=O)C1Cn2cccc2C(=O)N1Cc1ccccc1 (stereo not drawn)	.
O=C1CCC2(CCN(C(=O)C3CCOCC3)CC2)CN1CCc1ccncc1	.
Cc1nc(-c2ccccc2)cc([C@H]2CN3CC[C@H]2C[C@@H]3CNC(=O)CCCC(=O)O)n1	.
Clc1cc(NC2CCOCC2)n2nccc2n1	.
O=C(NCc1ccc(F)cc1)N1CC(c2nnc(-c3ccncc3)o2)C2(CCOCC2)C1 (stereo not drawn)	.
O=C([C@@H]1C[C@H](F)CN1C(=O)c1ccccc1)N1CCCCC1	.
O=C(c1cccnn1)N1C[C@H]2CN(C3CCOCC3)C[C@@]2(C(=O)O)C1	.
CCN(C(=O)c1ccc2c(c1)N(S(C)(=O)=O)CC2)c1ccccc1	.
COc1ccccc1N1CCN(Cc2ccc(=O)n(C)c2)CC1	.
CC(=O)N(C1CC1)C1CCOC2(CCN(C(=O)c3cccc4nccnc34)CC2)C1 (stereo not drawn)	.
O=C(CC1CCCN(c2cnn(CC3CC3)c(=O)c2)C1)NCc1ccc(F)cc1 (stereo not drawn)	.
COc1cc2c(cc1CCc1ccccc1)N(C(=O)c1ccn(C)n1)CC21CCN(C(C)=O)CC1	10µM
Cc1noc(C2CC3(CCN(C(=O)C4CCCC4)CC3)CN2C)n1 (stereo not drawn)	.
Fc1ccccc1-c1cc2c(ccn2Cc2ccncc2)c(N2CCOCC2)n1	.
COC(=O)[C@@H]1Cc2ncn(Cc3ccccc3)c2CN1C(=O)COc1ccccc1	.
CC(=O)Nc1ccc(CN2CCCCC23Cc2ccccc2CNC3=O)cc1 (stereo not drawn)	.
Cn1c(C(=O)N2CCc3c(n(Cc4cccnc4)n(-c4ccccc4)c3=O)C2)cc2ccccc21	.
CCN(CC)S(=O)(=O)c1cccc(C(=O)Nc2ccccc2C(=O)Nc2ccc(OC)cc2)c1	7.08µM
CN1C[C@H](NC2CCC2)CCC[C@@H](C(=O)NC2CC2)CC1=O	.
CNC(=O)[C@@H](c1ccc(OC)cc1)N1CCC[C@H]1C(=O)N1CCCC1	.
CCC(CC)c1cc([C@H]2CN3CC[C@H]2C[C@@H]3CNC(=O)c2cccs2)nc(-c2ccncc2)n1	0.25µM
Cc1cc(=O)n(CC(=O)Nc2ccc(Br)cc2)c(N2CCC(C)CC2)n1	.
CC(=O)c1ccc(NC(=O)OC[C@H]2C[C@@H]3CCN2C[C@@H]3c2cc(-c3cccs3)nn2C)cc1	.
CN(C)c1ccc(-c2nc(-c3nnn4c3COC(c3ccccc3Cl)C4)no2)cc1 (stereo not drawn)	.
SMILES	Pf Dd2 growth
c1ccc(CCCN[C@H]2CO[C@H]3[C@@H]2OC[C@@H]3n2cc(-c3ccccc3)nn2)cc1	.
COc1cc(/C=C/CN2CC(=O)N(C(C)C)CC(OCc3noc(C)n3)C2)ccc1O (stereo not drawn)	.
COc1ccc(C(CNC(=O)c2oc3cc(C)c(Cl)cc3c2C)N2CCCCC2)cc1 (stereo not drawn)	.
CCOC(=O)c1ccc(OCC2c3cc(OC)c(OC)cc3CCN2C(=O)Cc2ccc(OC)c(OC)c2)cc1 (stereo not drawn)	8.9µM
COc1ccccc1OCCNC(=O)C1Cn2cccc2C(=O)N1Cc1cccnc1 (stereo not drawn)	5.62µM
Cn1cc(-c2cnc3[nH]cc(CC(=O)Nc4cccc(F)c4)c3c2)cn1	6.31µM
Cc1ccc(-c2c(C)n3c4c(=O)n(C)c(=O)n(C)c4nc3n2-c2cccc(O)c2)cc1	10µM
Cc1noc([C@@H]2CN(S(=O)(=O)c3ccc4c(c3)OCCO4)C[C@H]2C(N)=O)n1	.
COc1ccccc1N1CCN(C2CCCN(C3CCN(Cc4ccccc4)CC3)C2)CC1 (stereo not drawn)	13µM
CC1CCN([C@@H]2[C@H](O)[C@H](CO)O[C@@H]2CNC2CCOCC2)CC1	.
Cc1cccc2c1N(Cc1ccccc1OCCC(C)C)C(=O)C2=O	10µM
CC(=O)N1CCC(N2CC3(C2)C(=O)N(CCCN2CCCC2=O)C(=O)[C@@H]2C[C@@H](O)CN23)CC1	.
Cc1nc(C2CCCC2)cc([C@H]2CN3CC[C@H]2C[C@@H]3CNC(=O)CCCC(=O)O)n1	.
COc1ccc(C(=O)Nc2ccc3c(c2)CN(Cc2cc(F)cc(F)c2)C(=O)C(C)O3)cc1 (stereo not drawn)	.
COc1ccc([C@@H]2CN(C(=O)c3sccc3C)[C@@H]3C4CCN(CC4)[C@@H]32)cc1	10µM
COc1cc(F)ccc1-c1cc2c(ccn2C)c(C(=O)NCCc2cnc[nH]2)n1	.
O=C(N[C@@H]1CN(C(=O)COc2ccc(F)cc2)CC[C@@H]1CO)C1CC1	.
Cc1noc(C)c1S(=O)(=O)N1CCC(Cc2nc(-c3ccncc3)n[nH]2)C1 (stereo not drawn)	.
Cc1cn2nc(C(=O)N3CCC(NC(=O)c4ccc(F)c(F)c4)CC3)cc2c(=O)[nH]1	.
CCOc1cccc(-c2nc(C3CCOC3)no2)c1 (stereo not drawn)	.
CCOc1ccc(CC(=O)NCCc2sc3nc(-c4ccc(OC)cc4)nn3c2C)cc1	.
Cc1ccc(CNC(=O)Cn2cccc2-c2nc(-c3ccccc3)no2)cc1	.
Fc1ccc(CNCc2cccnc2N2CCN(c3ccccn3)CC2)cc1F	5.01µM
